In test [1] the test system is PRMT1 (protein arginine N-methyltransferase 1). The test is described as follows: PRMT1 binders on small-molecule microarrays, primary screen, biochemical, small-molecule microarray, 635 nm fluorescence (AID 1088).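 Note: binding of Prmt1 protein to compounds spotted on small-molecule microarray slides.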 To be noted: small-molecule microarray binding, higher = more signal.
The nature of test [2]: yeast growth modulation, basal conditions, primary screen, YJM789 clinical isolate, OD600, 24 h (AID 1089).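 Note: growth of clinical yeast isolate S. cerevisiae YJM 789 seeded 1000 cells per well; test concentration not given here.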 The note with it: S. cerevisiae YJM789 growth, higher = more signal, called active from +8 up or from −8 down.
The nature of test [3]: fission yeast growth modulation, primary screen, strain 972, OD600, 24 h, no modulator (AID 1090).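 Note: basal condition with compound alone and no growth modifier present; test concentration not given here.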 The note with it: S. pombe 972 growth, higher = more signal, called active from +8 up or from −8 down.
The nature of test [4]: S. cerevisiae growth modulation with rapamycin, primary screen, strain BY4716, OD600, 96 h (AID 1091). Note: test concentration not given here. To be noted: higher = more signal, called active from +8 up or from −8 down.
Test [5] has as its target Torsin-1A-interacting protein 2 (Homo sapiens) (UniProt Q8NFQ8). As to the kind of experiment: LULL1 binders on small-molecule microarray, primary screen, cell lysate, human LULL1 lysate, 635/667 nm fluorescence (AID 1092).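 Note: probe is lysate of COS7 cells overexpressing human LULL1; score merges per-feature 667 nm fluorescence with signal-to-noise.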 The note with it: hLULL1 lysate binding, 635 nm fluorescence, higher = more signal.
Test [6] can be described thus: E. coli growth modulation, two-sided OD650, primary screen, E. coli filamentation project, strain DRC41, 24 h (AID 1093).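 Note: MC1000 strain lacking acrAB efflux and sulA so SOS filamentation is blocked; test concentration not given here.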 The note with it: OD650, 24 h, higher = more signal, called active from +8 up or from −8 down.
The nature of test [7]: small-molecule microarray binders of probe aLefty2, primary screen, biochemical, biotinylated probe, 635/667 nm fluorescence (AID 1094).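 Note: score merges spot fluorescence near 667 nm with spot signal-to-noise ratio.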 To be noted: higher = more signal.
Test [8] deals with Noggin (protein binding on small-molecule microarray). As to the kind of experiment: Noggin binders on small-molecule microarray, primary screen, biochemical, 635/667 nm fluorescence (AID 1095).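 Note: score merges 667 nm feature fluorescence with signal to noise over triplicate slides.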 The note with it: 635 nm fluorescence, higher = more signal.
Test [9] addresses Neurogenic locus notch homolog protein 3 (Homo sapiens) (UniProt Q9UM47). The test is described as follows: NOTCH3 binders on small-molecule microarray, primary screen, biochemical, 635/667 nm fluorescence (AID 1096). To be noted: NOTCH3 binding, 635 nm fluorescence, higher = more signal.
Test [10] can be described thus: small-molecule microarray binders of probe aEGFR, primary screen, biochemical, biotinylated probe, 635/667 nm fluorescence (AID 1097).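 Note: probe is a biotinylated anti-EGFR antibody binding compounds printed on slides; score combines fluorescence near 667 nm and signal to noise of each spot.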 The note with it: higher = more signal.
The subject of test [11] is Plasmodium falciparum Sir2 (PF13_0152, Sir2A). As to the kind of experiment: pfSir2 binders on small-molecule microarrays, primary screen, biochemical, small-molecule microarray, 635 nm fluorescence (AID 1098).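 Note: score merges spot fluorescence intensity with its signal-to-noise ratio.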 To be noted: small-molecule microarray binding, fluorescence 635 nm; higher = more signal.
A short description of test [12]: small-molecule microarray binders of probe aDKK1, primary screen, biochemical, biotinylated probe, 635/667 nm fluorescence (AID 1099).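 Note: score merges 667nm spot fluorescence with signal to noise across triplicate slides; reference of the scale not given here.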 To be noted: higher = more signal.
A short description of test [13]: small-molecule microarray binders of probe aCHRDL2, primary screen, biochemical, biotinylated probe, 635/667 nm fluorescence (AID 1100). The note with it: higher = more signal.
Test [14] is described as follows: splicing luciferase reporter signal modulators, primary screen, spliceosome inhibition project, cell-based, HEK293, splice +/- reporter (AID 1101).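 Note: HEK293 cells carrying a splicing-competent luciferase reporter gene; test concentration not given here.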 To be noted: luminescence, 24 h, higher = more signal, called active from +8 up or from −8 down.
The target in test [15] is Fibroblast growth factor 10 (Homo sapiens) (UniProt O15520). As to the kind of experiment: FGF10 binders on small-molecule microarrays, primary screen, biochemical, small-molecule microarray, 635 nm fluorescence (AID 1102). To be noted: FGF10 binding, fluorescence 635 nm, higher = more signal.
Test [16] deals with glycogen synthase kinase-3 (GSK3A per assay name; protocol says GSK3B). The test is described as follows: GSK3 binders on small-molecule microarrays, primary screen, biochemical, small-molecule microarray, 635 nm fluorescence, GSK3A (AID 1103). Note: the record names both GSK3A and GSK3B. The note with it: small-molecule microarray binding, fluorescence 635 nm; higher = more signal.
Test [17] has as its target Epidermal growth factor receptor (Homo sapiens) (UniProt P00533). The test is described as follows: EGFR binders on small-molecule microarrays, primary screen, biochemical, small-molecule microarray, 635 nm fluorescence (AID 1104).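 Note: score merges 667 nm emission intensity with spot signal to noise over triplicate slides.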 To be noted: EGFR binding, higher = more signal.
Test [18] concerns the target Follistatin-related protein 3 (Homo sapiens) (UniProt O95633). As to the kind of experiment: FSTL3 binders on small-molecule microarrays, primary screen, biochemical, small-molecule microarray, 635 nm fluorescence (AID 1105).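 Note: score merges emission near 667 nm and signal to noise per printed spot across three slides.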 To be noted: FSTL3 binding, higher = more signal.
Test [19] concerns the target Dickkopf-related protein 1 (Homo sapiens) (UniProt O94907). The test is described as follows: DKK1 binders on small-molecule microarrays, primary screen, biochemical, small-molecule microarray, 635 nm fluorescence scan (AID 1106).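 Note: score merges emission near 667 nm with signal to noise over three replicate slides.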 The note with it: DKK1 binding, higher = more signal.
Test [20] concerns Inhibin beta A chain (activin A). As to the kind of experiment: INHBA (activin A) binders on microarrays, primary screen, biochemical, small-molecule microarray, 635 nm fluorescence scan (AID 1107).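 Note: mouse activin A protein probed at 4.33 µg/mL on printed slides; score merges bound-protein fluorescence near 667 nm with spot signal-to-noise.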 To be noted: small-molecule microarray binding, higher = more signal.

Molecules are shown by their SMILES. The source made the active and inactive calls.

Sequence of Fibroblast growth factor 10 (Homo sapiens) (O15520 whole entry, looked up): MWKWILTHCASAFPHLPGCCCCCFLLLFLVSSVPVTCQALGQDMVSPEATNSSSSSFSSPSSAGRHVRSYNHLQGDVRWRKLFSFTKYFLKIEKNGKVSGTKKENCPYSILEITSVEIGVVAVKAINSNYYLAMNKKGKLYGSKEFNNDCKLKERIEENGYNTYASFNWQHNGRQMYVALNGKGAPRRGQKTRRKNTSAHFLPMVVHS
Sequence of Torsin-1A-interacting protein 2 (Homo sapiens) (Q8NFQ8 whole entry, looked up): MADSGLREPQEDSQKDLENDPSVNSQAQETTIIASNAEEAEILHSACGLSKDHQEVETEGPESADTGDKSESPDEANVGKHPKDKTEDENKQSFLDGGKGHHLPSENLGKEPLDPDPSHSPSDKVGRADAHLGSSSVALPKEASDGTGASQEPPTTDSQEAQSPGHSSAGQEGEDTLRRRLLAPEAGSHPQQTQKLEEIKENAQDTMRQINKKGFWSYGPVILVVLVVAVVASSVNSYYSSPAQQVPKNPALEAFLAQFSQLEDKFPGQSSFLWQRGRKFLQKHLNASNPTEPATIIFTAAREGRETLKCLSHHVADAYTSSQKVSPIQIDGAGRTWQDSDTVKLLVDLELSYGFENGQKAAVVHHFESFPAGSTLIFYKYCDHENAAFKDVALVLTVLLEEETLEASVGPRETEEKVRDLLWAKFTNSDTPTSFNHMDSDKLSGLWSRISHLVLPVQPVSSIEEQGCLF
Sequence of Neurogenic locus notch homolog protein 3 (Homo sapiens) (Q9UM47 whole entry, looked up): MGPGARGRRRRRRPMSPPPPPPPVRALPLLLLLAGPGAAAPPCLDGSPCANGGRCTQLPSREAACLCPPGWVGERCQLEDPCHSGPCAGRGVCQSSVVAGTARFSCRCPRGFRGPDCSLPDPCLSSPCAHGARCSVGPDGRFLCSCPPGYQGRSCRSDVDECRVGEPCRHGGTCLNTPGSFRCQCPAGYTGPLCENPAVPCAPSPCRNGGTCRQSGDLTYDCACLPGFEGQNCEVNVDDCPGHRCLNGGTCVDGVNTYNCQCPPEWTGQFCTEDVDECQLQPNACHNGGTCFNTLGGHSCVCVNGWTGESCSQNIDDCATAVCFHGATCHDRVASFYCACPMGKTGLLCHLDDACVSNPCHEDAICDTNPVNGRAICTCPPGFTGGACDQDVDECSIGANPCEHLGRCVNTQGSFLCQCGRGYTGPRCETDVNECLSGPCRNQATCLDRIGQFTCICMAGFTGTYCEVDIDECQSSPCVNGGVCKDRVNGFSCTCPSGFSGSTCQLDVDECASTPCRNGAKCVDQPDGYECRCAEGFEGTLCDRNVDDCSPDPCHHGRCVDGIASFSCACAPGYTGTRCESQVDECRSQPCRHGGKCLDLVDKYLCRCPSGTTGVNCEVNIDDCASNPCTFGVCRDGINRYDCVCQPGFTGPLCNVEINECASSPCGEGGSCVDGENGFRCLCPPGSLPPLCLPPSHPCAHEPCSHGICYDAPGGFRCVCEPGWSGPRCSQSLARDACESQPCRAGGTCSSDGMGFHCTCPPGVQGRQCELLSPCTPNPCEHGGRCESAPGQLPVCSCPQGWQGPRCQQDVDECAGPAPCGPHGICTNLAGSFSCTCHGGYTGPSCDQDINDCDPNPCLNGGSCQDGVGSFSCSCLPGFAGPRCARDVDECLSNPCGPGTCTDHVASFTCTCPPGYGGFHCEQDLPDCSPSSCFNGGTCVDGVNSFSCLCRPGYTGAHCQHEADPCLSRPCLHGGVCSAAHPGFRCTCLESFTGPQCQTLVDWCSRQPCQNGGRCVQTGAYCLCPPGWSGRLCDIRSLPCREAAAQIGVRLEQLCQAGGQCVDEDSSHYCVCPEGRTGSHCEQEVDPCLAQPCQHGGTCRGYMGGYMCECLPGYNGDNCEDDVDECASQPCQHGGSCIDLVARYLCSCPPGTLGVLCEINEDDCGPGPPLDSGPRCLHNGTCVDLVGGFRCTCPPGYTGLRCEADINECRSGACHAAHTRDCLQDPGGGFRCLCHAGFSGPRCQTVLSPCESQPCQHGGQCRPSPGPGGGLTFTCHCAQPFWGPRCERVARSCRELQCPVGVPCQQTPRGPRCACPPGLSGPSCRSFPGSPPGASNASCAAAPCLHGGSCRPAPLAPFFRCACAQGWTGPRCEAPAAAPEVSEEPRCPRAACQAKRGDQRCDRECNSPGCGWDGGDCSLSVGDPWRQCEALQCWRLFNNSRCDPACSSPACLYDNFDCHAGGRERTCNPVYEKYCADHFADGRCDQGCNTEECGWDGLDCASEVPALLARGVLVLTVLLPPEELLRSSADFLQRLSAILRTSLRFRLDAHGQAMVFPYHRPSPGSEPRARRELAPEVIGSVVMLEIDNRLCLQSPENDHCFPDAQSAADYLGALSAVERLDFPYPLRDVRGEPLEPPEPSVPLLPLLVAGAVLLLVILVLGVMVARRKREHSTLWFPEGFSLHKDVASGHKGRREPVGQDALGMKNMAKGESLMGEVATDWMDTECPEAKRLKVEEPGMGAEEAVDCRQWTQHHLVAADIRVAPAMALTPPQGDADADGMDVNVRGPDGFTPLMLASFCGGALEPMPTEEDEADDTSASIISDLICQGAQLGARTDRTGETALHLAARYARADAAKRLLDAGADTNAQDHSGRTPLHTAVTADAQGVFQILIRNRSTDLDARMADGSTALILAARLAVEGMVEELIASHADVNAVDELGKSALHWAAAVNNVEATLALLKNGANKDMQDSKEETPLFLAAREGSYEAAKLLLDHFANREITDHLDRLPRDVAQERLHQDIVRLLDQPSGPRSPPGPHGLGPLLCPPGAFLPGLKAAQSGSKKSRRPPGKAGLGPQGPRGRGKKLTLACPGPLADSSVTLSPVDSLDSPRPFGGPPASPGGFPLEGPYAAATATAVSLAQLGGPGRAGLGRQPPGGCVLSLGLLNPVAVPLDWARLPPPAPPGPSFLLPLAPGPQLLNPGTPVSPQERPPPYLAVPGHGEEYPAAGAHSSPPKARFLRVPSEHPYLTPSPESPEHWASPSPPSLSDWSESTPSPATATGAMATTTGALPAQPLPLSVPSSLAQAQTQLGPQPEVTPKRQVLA
Sequence of Follistatin-related protein 3 (Homo sapiens) (O95633 whole entry, looked up): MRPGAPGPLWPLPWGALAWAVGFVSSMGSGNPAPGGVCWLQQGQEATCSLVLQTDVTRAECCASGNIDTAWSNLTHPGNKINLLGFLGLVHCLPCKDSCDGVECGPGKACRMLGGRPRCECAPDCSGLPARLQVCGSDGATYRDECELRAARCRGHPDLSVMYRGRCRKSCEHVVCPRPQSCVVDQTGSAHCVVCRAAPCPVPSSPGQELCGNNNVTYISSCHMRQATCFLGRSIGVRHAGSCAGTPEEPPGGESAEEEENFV
Sequence of Dickkopf-related protein 1 (Homo sapiens) (O94907 whole entry, looked up): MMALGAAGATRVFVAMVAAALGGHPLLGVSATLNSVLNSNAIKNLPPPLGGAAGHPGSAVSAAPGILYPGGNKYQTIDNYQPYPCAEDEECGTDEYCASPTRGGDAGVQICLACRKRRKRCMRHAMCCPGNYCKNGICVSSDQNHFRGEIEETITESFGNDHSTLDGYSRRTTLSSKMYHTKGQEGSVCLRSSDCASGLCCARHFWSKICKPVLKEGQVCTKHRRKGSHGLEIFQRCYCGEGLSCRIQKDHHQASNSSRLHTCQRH
Sequence of Epidermal growth factor receptor (Homo sapiens) (P00533 whole entry, looked up): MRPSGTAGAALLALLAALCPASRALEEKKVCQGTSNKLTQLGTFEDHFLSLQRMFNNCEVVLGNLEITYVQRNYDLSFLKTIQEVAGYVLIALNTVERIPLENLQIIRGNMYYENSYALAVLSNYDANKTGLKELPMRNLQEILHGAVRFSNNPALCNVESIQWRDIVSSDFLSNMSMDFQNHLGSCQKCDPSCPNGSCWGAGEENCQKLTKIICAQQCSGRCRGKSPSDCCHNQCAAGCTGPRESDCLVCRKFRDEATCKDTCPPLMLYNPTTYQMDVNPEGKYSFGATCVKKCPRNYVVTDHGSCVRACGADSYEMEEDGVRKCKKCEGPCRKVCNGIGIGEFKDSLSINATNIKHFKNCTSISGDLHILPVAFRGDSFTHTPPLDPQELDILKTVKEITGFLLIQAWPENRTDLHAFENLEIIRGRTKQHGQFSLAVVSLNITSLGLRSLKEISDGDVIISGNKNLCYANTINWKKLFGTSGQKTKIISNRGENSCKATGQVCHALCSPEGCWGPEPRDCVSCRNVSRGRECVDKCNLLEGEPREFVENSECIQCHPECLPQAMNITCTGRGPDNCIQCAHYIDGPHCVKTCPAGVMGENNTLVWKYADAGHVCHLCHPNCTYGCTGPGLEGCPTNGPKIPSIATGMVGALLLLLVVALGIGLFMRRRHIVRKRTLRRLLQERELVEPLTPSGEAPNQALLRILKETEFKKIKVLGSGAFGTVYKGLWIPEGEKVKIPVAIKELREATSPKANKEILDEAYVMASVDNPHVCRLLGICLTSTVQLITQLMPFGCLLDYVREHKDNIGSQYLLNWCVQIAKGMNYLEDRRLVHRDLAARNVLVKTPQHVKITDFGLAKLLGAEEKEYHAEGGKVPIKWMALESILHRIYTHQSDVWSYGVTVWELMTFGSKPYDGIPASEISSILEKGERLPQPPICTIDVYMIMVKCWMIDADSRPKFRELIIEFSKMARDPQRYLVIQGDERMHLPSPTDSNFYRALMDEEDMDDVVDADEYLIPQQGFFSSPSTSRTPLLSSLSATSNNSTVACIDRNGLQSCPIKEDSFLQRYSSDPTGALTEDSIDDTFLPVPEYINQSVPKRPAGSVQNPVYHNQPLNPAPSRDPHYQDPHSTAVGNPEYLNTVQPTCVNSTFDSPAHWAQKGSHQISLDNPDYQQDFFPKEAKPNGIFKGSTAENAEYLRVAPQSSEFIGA

Take `CCOC(=O)C1=CC[C@@H](c2ccc(-c3ccc(OCc4ccccc4)cc3)c(OC)c2)N(S(=O)(=O)c2ccc(C)cc2)[C@H]1c1ccccc1`: the composite z-score in [1] is 1.46; in test [5] it was 2.93; in test [7], 0.158; in [8], 0.73; in test [9] it was 1.09; in test [10], -0.0255. Further, the composite z-score in test [11] was 1.13; in test [12] it was 0.583; in test [13], 0.721; in [15], 1.24; in [16], 1.28; in test [17] it was 0.12. The values for the composite z-score in [18], in test [19] and in [20] were 1.38, 0.273 and 0.765, respectively. Also, the z-score was -0.534 (inactive) in test [2]; -1.27 (inactive) in test [3]; 3.66 (inactive) in test [4]; -0.0642 (inactive) in [6]; -1.44 (inactive) in test [14].

Take `Cc1ccc(S[C@]2(C(=O)NC(C)C)CC(=O)N(Cc3cc(C(F)(F)F)cc(C(F)(F)F)c3)[C@@H]2c2ccc(CO)cc2I)cc1`: the composite z-score in test [1] was 1.26; in test [5], 2.04; in test [7], -0.0544; in [8], -0.147; in test [9], -0.513; in test [10], -0.317. In addition, the composite z-score is -0.602 in test [11]; 0.0628 in test [12]; 0.892 in test [13]; -0.816 in test [15]; -0.504 in test [16]; -1.36 in test [17]. In addition, the composite z-score in test [18] was -0.923; in test [19] it was -1.27; in [20] it was -0.748. Besides, the z-score in test [2] was -0.698 (inactive); in [3], -2.47 (inactive); in test [4] it was 1.2 (inactive); in test [6], 0.715 (inactive); in test [14], -0.181 (inactive).

For `CCC1=C2CN(Cc3ccccc3Br)[C@@H]([C@@H](O)Cc3ccccc3)C2C=CCC1` (stereo not given in full), the composite z-score in [1] is 1.24; in test [5], 2.11; in test [7], -0.125; in test [8] it was 0.515; in test [9], 1.05; in test [10] it was -0.0981. Also, the composite z-score in test [11] is 0.124; in [12], -0.0181; in test [13] it was -0.311; in [15] it was 0.597; in [16], 0.6; in test [17], 0.164. Further, the results for the composite z-score in test [18], in test [19] and in test [20] were 0.961, 0.513 and 0.677, respectively. The z-score in [2] is -0.828 (inactive); in test [3] it was -5.56 (inactive); in test [4] it was -1.13 (inactive); in test [6], 0.777 (inactive); in [14], -2.14 (inactive).

Take `CCCN1C(=O)[C@@]2(CCS(=O)(=O)c3ccccc3)N=C(c3ccc(OCCCO)cc3)O[C@H]2c2ccccc21`: the composite z-score is 1.53 in test [1]; 2.8 in test [5]; 0.0686 in [7]; 1.03 in test [8]; 1.09 in test [9]; -0.0118 in test [10]. The composite z-score amounted to 0.915 in test [11]; 0.164 in test [12]; 0.827 in test [13]; 0.736 in test [15]; 1.31 in test [16]; 0.279 in test [17]. Moreover, the composite z-score in test [18] turned out to be 0.998; in [19] it was 0.503; in test [20] it was 0.96. Moreover, the z-score in [2] is 0.817 (inactive); in test [3], 0.69 (inactive); in [4], 4.5 (inactive); in test [6], 0.341 (inactive); in test [14], 0.597 (inactive).

With `COCCOC(=O)N1C(=O)[C@@]2(c3cc(C#CCCO)ccc31)[C@H](C(=O)N1CCCCCCC1)[C@H]1C(=O)O[C@H](c3ccccc3)[C@H](c3ccccc3)N1[C@@H]2c1ccc(O)cc1`, the composite z-score worked out at 1.56 in [1]; 2.91 in [5]; 1.08 in test [7]; 1.11 in test [8]; 1.05 in test [9]; 0.0645 in test [10]. In addition, the composite z-score in [11] came to 1.46; in [12] it was 1.53; in [13], 1.19; in test [15], 0.494; in test [16], 1.28; in test [17], 0.292. Further, the composite z-score in test [18] amounted to 1.3; in test [19] it was 0.4; in test [20] it was 1.27. Moreover, the z-score in test [2] was -3.75 (inactive); in test [3] it was -2.94 (inactive); in test [4], -1.62 (inactive); in test [6], 3.27 (inactive); in [14], -1.15 (inactive).
